Experimental data from PubChem BioAssay AID504773 (Broad Institute, 2011).
Measured potencies and affinities stand elsewhere.

These molecules were tested against Golgi-associated PDZ and coiled-coil motif-containing protein (Homo sapiens) (UniProt Q9HD26) (assay: potency against CAL PDZ-peptide interaction – biochemical, fluorescence polarization, Cerulean-tagged CAL PDZ, cherry-picks, dose response (AID 504773;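 note: 0% = DMSO neutral wells and -100% = excess unlabeled competitor peptide wells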)). Conditions: CAL PDZ-peptide binding, 1 h; series mostly up to 50 µM; activity change, negative = inhibition: at the top concentration;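 active = polarization signal falls with dose and the fitted half-maximal concentration is at or below ten times the sample's top valid dose; inconclusive = flat curve at 30 to 70% inhibition, or poor fit; inactive = signal rises, flat within 30%, or potency beyond limit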.

Activity change, negative = inhibition, inactive:
COc1ccccc1C(=O)Nc1ccc2c(c1)CN(C(=O)CSC)CC2 5.71%
CC(=O)Nc1cccc(NC(=O)CSc2nnc(NC(=O)c3ccco3)s2)c1 14.6%
Cc1ccccc1S(=O)(=O)NC(=NCc1ccc(F)cc1)c1ccccc1 -1.95%
O=C(OCC(=O)N1CCOCC1)c1ccc[nH]c1=O 33.5%
CC1=C(C#N)C(=O)NC(=O)/C1=C\c1ccc(-c2cc(C)c(C)cc2[N+](=O)[O-])o1 24.4%
COc1ccc(CC(=O)NCC2CCCN(Cc3cccc(SC)c3)C2)cc1 (configuration not stated) 26.5%
Cc1cc(SC2CCOC2=O)nc2ccccc12 (configuration not stated) 6.41%
O=C(NNS(=O)(=O)c1ccc(Cl)cc1)c1cccs1 20.6%
COc1ccc(N2CCN(C(=O)c3cccc4nc(C)oc34)CC2)cc1 15.8%
CC(C)(C)c1nn(-c2ccccc2)c2[nH]c(=O)c(C=O)cc12 -49.3%
CCCOc1ccc(CC(=O)N/N=C\c2ccc(F)cc2)cc1 24.2%
Cc1ccc(C)c(N(CC(=O)NC(C)(C)C)C(=O)CCC(=O)Nc2nccs2)c1 3.45%
Cn1c(CNC(=O)OC(C)(C)C)n[nH]c1=S -16.5%
O=C(NCc1ccccc1Cl)C1CC(=O)N(Cc2ccccc2)C1 (configuration not stated) 11.4%
CN(C)c1ccc(C(=O)OCC(=O)NC2CCCCCC2)cc1 9.33%
COc1cc(NS(=O)(=O)c2ccc(NC(=S)Nc3ccccc3)cc2)nc(OC)n1 -0.366%
O=C(COC(=O)c1ccccc1C(=O)N1CCN(c2ccccc2)CC1)NCc1ccccc1 -4.35%
Cc1ccnc2nc(C(=O)OCCOc3ccc(F)cc3)nn12 -16.9%
O=C(NNC(=S)NC(=O)c1ccc(Br)cc1)c1ccc([N+](=O)[O-])cc1 5.57%
CC(C)(C)OC(=O)N[C@@H](Cc1c[nH]c2ccccc12)c1nnc(SCC(N)=O)o1 13.3%
CCCCC(CCC(=O)Nc1nccs1)C(=O)O (configuration not stated) 25.2%
C=CCNC(=S)Nc1ccc(C)c(S(=O)(=O)N2CCCCC2)c1 -15.4%
COc1ccccc1NC(=O)N(c1c(N)n(Cc2ccccc2)c(=O)[nH]c1=O)C1CCCC1 26.7%
O=C1c2ccccc2C(O)N1c1ccccc1 (configuration not stated) 8.17%
CC(C)CNC(=O)CN1C(=O)NC(Cc2c[nH]c3ccccc23)C1=O (configuration not stated) 13.9%
O=C(COC(=O)c1cccc(O)c1)NC(=O)Cc1ccccc1 7.51%
COc1ccc(/C=C/C(=O)Nc2ccc3nc4n(c(=O)c3c2)CCCC4)cc1OC -58.9%
COn1c(SCc2ccccc2)nc2ccccc2c1=O -44.9%
O=C(NNC(=O)c1c(F)cccc1F)c1sccc1-n1cccc1 12.1%
Cc1cc(C)c(S(=O)(=O)NCc2ccc3c(c2)OCO3)c(C)c1 -39.8%
COc1ccc(OC)c(NC(=O)c2ccc(OC3CSC3)cc2)c1 7.43%
C=CCOc1c(Cl)cc(CNn2cn[nH]c2=S)cc1OC 29.5%
Fc1ccc(-n2c(-c3ccc4ccccc4n3)n[nH]c2=S)cc1Cl -6.43%
CCOC(=O)/C=C/C(=O)OCC(=O)Nc1ccc([N+](=O)[O-])cc1 29.7%
C[n+]1ccc(C(=O)Nc2ccccc2Cl)cc1 4.9%
CCCNC(=O)C(=O)NCC1CCCN1CC (configuration not stated) -64.5%
Cc1ccc(NC(=O)CN(C)CC(=O)Nc2cccc(F)c2)cc1S(=O)(=O)N1CCCCCC1 7.54%
